The whole screen tested about 5,500 compounds, of which about 2,000 (36%) were called active. About 18% were inconclusive and are not listed. No stated cut-off is given here; in the data, active means normalized growth mostly below about 0.91 (no sharp cut-off); inconclusive means no clear call, values can overlap the other calls; inactive means mostly above about 0.92. The list shows a part of the results.
Experiment: chemical genetic growth profiling, strain panel (AID 1159580);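 further: tested at 20 µM; growth read once vehicle control cultures reached saturation at 30 °C; 1 = growth at the plate median or of vehicle wells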
Details: S. cerevisiae deletion strains, growth OD
[1] = locus YAR019C, strain CDC15, stronger effect = lower value
[2] = locus YBL105C, strain PKC1, stronger effect = lower value
[3] = locus YBR135W, strain CKS1, stronger effect = lower value
[4] = locus YBR136W, strain MEC1, stronger effect = lower value
[5] = locus YBR160W, strain CDC28, stronger effect = lower value
[6] = locus YDL017W, strain CDC7, stronger effect = lower value
[7] = locus YDL028C, strain MPS1, stronger effect = lower value
[8] = locus YDL101C, strain DUN1, stronger effect = lower value
[9] = locus YDL108W, strain KIN28, stronger effect = lower value
[10] = locus YDL132W, strain cdc53, stronger effect = lower value
[11] = locus YDL214C, strain PRR2, stronger effect = lower value
[12] = locus YDR052C, strain DBF4, stronger effect = lower value
[13] = locus YDR054C, strain cdc34, stronger effect = lower value
[14] = locus YDR226W, strain ADK1, stronger effect = lower value
[15] = locus YDR477W, strain SNF1, stronger effect = lower value
[16] = locus YER123W, strain YCK3, stronger effect = lower value
[17] = locus YER133W, strain GLC7, stronger effect = lower value
[18] = locus YFL009W, strain cdc4, stronger effect = lower value
[19] = locus YFL029C, strain CAK1, stronger effect = lower value
[20] = locus YFR003C, strain YPI1, stronger effect = lower value
[21] = locus YFR019W, strain FAB1, stronger effect = lower value
[22] = locus YFR028C, strain CDC14, stronger effect = lower value
[23] = locus YGR040W, strain KSS1, stronger effect = lower value
[24] = locus YGR052W, strain FMP48, stronger effect = lower value
[25] = locus YGR092W, strain DBF2, stronger effect = lower value
[26] = locus YHR030C, strain SLT2, stronger effect = lower value
[27] = locus YHR079C, strain IRE1, stronger effect = lower value
[28] = locus YHR082C, strain KSP1, stronger effect = lower value
[29] = locus YHR205W, strain SCH9, stronger effect = lower value
[30] = locus YIL147C, strain SLN1, stronger effect = lower value
[31] = locus YJL095W, strain BCK1, stronger effect = lower value
[32] = locus YJL128C, strain PBS2, stronger effect = lower value
[33] = locus YJL157C, strain FAR1, stronger effect = lower value
[34] = locus YJR016C, strain ILV3, stronger effect = lower value
[35] = locus YJR066W, strain TOR1 (second series), stronger effect = lower value
[36] = locus YJR066W, strain TOR1, stronger effect = lower value
[37] = locus YKL048C, strain ELM1, stronger effect = lower value
[38] = locus YKL067W, strain YNK1, stronger effect = lower value
[39] = locus YKL101W, strain HSL1, stronger effect = lower value
[40] = locus YKL193C, strain SDS22, stronger effect = lower value
[41] = locus YKL203C, strain TOR2, stronger effect = lower value
[42] = locus YLR113W, strain HOG1, stronger effect = lower value
[43] = locus YLR133W, strain CKI1, stronger effect = lower value
[44] = locus YLR403W, strain SFP1, stronger effect = lower value
[45] = locus YML070W, strain DAK1, stronger effect = lower value
[46] = locus YMR001C, strain CDC5, stronger effect = lower value
[47] = locus YMR205C, strain PFK2 (second series), stronger effect = lower value
[48] = locus YMR277W, strain FCP1, stronger effect = lower value
[49] = locus YNL006W, strain LST8, stronger effect = lower value
[50] = locus YNL020C, strain ARK1, stronger effect = lower value
[51] = locus YNL161W, strain CBK1, stronger effect = lower value
[52] = locus YNL183C, strain NPR1, stronger effect = lower value
[53] = locus YNL207W, strain RIO2, stronger effect = lower value
[54] = locus YNL222W, strain SSU72, stronger effect = lower value
[55] = locus YNL307C, strain MCK1 (second series), stronger effect = lower value
[56] = locus YOL078W, strain AVO1, stronger effect = lower value
[57] = locus YOL136C, strain PFK27, stronger effect = lower value
[58] = locus YOR061W, strain CKA2, stronger effect = lower value
[59] = locus YOR119C, strain RIO1, stronger effect = lower value
[60] = locus YOR231W, strain MKK1, stronger effect = lower value
[61] = locus YOR329C, strain SCD5, stronger effect = lower value
[62] = locus YPL031C, strain PHO85, stronger effect = lower value
[63] = locus YPL153C, strain RAD53, stronger effect = lower value
[64] = locus YPL204W, strain HRR25, stronger effect = lower value
[65] = locus YPL209C, strain IPL1, stronger effect = lower value
[66] = locus YPL256C, strain CLN2, stronger effect = lower value
[67] = locus YPR025C, strain CCL1, stronger effect = lower value
[68] = locus YPR106W, strain ISR1, stronger effect = lower value
[69] = locus YPR111W, strain DBF20, stronger effect = lower value
[70] = strain NNK1, stronger effect = lower value
[71] = strain TSCII, stronger effect = lower value

Measured: normalized growth

Cc1ccc(NNC(=O)c2cccs2)cc1Cl
inactive: [1] 0.969 | [2] 0.969 | [3] 0.971 | [4] 0.974 | [5] 0.957 | [6] 0.979 | [7] 0.972 | [8] 0.968 | [9] 0.967 | [10] 0.975 | [11] 0.964 | [12] 0.976 | [13] 0.966 | [14] 0.96 | [15] 0.974 | [16] 0.897 | [17] 0.966 | [18] 0.976 | [19] 0.966 | [20] 0.976 | [21] 0.958 | [22] 0.964 | [23] 0.963 | [24] 1.01 | [25] 0.824 | [26] 0.943 | [27] 0.97 | [28] 1.03 | [29] 0.964 | [30] 0.98 | [31] 0.984 | [32] 0.963 | [33] 0.952 | [34] 0.975 | [35] 0.925 | [36] 1.03 | [37] 0.945 | [38] 0.953 | [39] 0.963 | [40] 0.968 | [41] 1.03 | [42] 0.876 | [43] 0.968 | [44] 0.929 | [45] 0.918 | [46] 0.979 | [47] 0.961 | [48] 0.974 | [49] 0.975 | [50] 0.963 | [51] 0.966 | [52] 0.979 | [53] 0.976 | [54] 0.961 | [55] 0.922 | [56] 0.972 | [57] 0.943 | [58] 0.894 | [59] 1.02 | [60] 0.914 | [61] 0.978 | [62] 0.964 | [63] 0.949 | [64] 0.959 | [65] 0.967 | [66] 0.948 | [67] 0.969 | [68] 0.973 | [69] 0.962 | [70] 0.991 | [71] 0.972

Cc1cc(Cl)ccc1NNC(=O)c1sccc1Br
inactive: [1] 0.928 | [2] 0.925 | [3] 0.927 | [4] 0.921 | [5] 0.918 | [6] 0.928 | [7] 0.929 | [8] 0.917 | [9] 0.932 | [10] 0.918 | [11] 0.872 | [12] 0.931 | [13] 0.908 | [14] 0.922 | [15] 0.871 | [16] 0.81 | [17] 0.851 | [18] 0.925 | [19] 0.921 | [20] 0.924 | [21] 0.895 | [22] 0.924 | [23] 0.844 | [24] 0.908 | [25] 0.784 | [27] 0.862 | [28] 0.879 | [29] 0.844 | [30] 0.928 | [31] 0.714 | [32] 0.895 | [33] 0.85 | [34] 0.935 | [35] 0.862 | [36] 0.886 | [37] 0.896 | [38] 0.873 | [39] 0.872 | [40] 0.92 | [41] 0.921 | [43] 0.849 | [44] 0.838 | [45] 0.842 | [46] 0.918 | [47] 0.87 | [48] 0.921 | [49] 0.925 | [50] 0.862 | [51] 0.923 | [52] 0.851 | [53] 0.906 | [54] 0.925 | [55] 0.785 | [56] 0.916 | [57] 0.825 | [58] 0.868 | [59] 0.92 | [60] 0.824 | [61] 0.913 | [62] 0.867 | [63] 0.855 | [64] 0.838 | [65] 0.911 | [67] 0.925 | [68] 0.912 | [69] 0.919 | [70] 0.915 | [71] 0.92
active: [26] 0.489 | [42] 0.715 | [66] 0.793

Cc1cc(Cl)ccc1NNC(=O)c1sccc1Cl
inactive: [1] 0.892 | [2] 0.912 | [3] 0.908 | [4] 0.9 | [5] 0.913 | [6] 0.915 | [7] 0.912 | [9] 0.907 | [10] 0.928 | [11] 0.869 | [13] 0.882 | [15] 0.861 | [16] 0.787 | [17] 0.794 | [18] 0.893 | [19] 0.883 | [20] 0.911 | [21] 0.907 | [22] 0.894 | [23] 0.861 | [24] 0.861 | [25] 0.7 | [27] 0.859 | [28] 0.884 | [29] 0.878 | [30] 0.913 | [32] 0.89 | [33] 0.864 | [35] 0.874 | [36] 0.835 | [37] 0.872 | [38] 0.861 | [39] 0.917 | [40] 0.893 | [41] 0.912 | [43] 0.878 | [44] 0.831 | [45] 0.836 | [46] 0.894 | [47] 0.844 | [48] 0.905 | [50] 0.885 | [52] 0.858 | [53] 0.9 | [54] 0.896 | [55] 0.811 | [56] 0.888 | [57] 0.84 | [58] 0.876 | [59] 0.91 | [60] 0.823 | [61] 0.909 | [62] 0.861 | [63] 0.803 | [64] 0.822 | [67] 0.902 | [68] 0.903 | [69] 0.882 | [70] 0.897
active: [8] 0.907 | [12] 0.898 | [14] 0.894 | [26] 0.152 | [31] 0.194 | [34] 0.898 | [42] 0.779 | [49] 0.898 | [51] 0.89 | [65] 0.899 | [66] 0.803 | [71] 0.878
